Assay outcomes: PubChem BioAssay, several laboratories
BH1578 lux ind = quorum light induction in luxS cqsA deficient V. cholerae; hit rate 0.16% among 350,000; V. cholerae BH1578 lux reporter, luminescence, 6 h; activation, % at 18.7 µM; AID 588436; in the data active = activation mostly above about 9.7%, no sharp cut-off
CCHFV vOTU inh = blocks the CCHF virus ovarian tumor domain protease | hit rate 0.55% among 370,000 | CCHFV vOTU protease, Pep-AMC fluorescence | inhibition, % at 11.5 µM | AID 651958; in the data active = inhibition above about 30%; also: 0% = vehicle wells with enzyme and 100% = no enzyme wells
GDH-TPI counter-1 = GDH-TPI coupled enzyme inhibition counter-screen; GDH-TPI coupled enzyme counterscreen, NADH absorbance; inhibition, % at 4.8 µM; hit rate 1.2% among 360,000; AID 588335; in the data active = inhibition above about 30%;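 also: 0% = DMSO wells and 100% = wells lacking the enzyme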
FBA Mtb inh = inhibits M. tuberculosis FBA enzyme | P9WQA3 | purified M. tuberculosis FBA, fluorescence read-out | inhibition, % at 1 µM | hit rate 2.3% among 360,000 | AID 588726;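 also: 0% = vehicle and 100% = reference inhibitor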
Target sequence (P9WQA3 whole entry, looked up): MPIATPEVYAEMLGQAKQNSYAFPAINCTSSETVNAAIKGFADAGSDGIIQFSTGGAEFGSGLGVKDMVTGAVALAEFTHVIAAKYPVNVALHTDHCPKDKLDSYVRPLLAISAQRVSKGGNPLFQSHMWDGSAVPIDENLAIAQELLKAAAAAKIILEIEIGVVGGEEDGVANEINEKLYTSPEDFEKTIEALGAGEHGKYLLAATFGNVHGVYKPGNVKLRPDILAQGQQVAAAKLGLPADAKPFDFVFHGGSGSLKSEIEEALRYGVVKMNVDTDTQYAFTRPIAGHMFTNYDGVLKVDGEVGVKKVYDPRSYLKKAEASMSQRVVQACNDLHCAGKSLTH
Mtb FBA confirm = confirmation of M. tuberculosis fructose-bisphosphate aldolase inhibitors; purified M. tuberculosis FBA, fluorescence read-out; inhibition, % at 1 µM; hit rate 78% among 5,600; AID 651616; shares compounds with FBA Mtb inh;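 also: 0% = vehicle wells and 100% = reference inhibitor wells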
GDH-TPI counter-2 = inhibits GDH-TPI coupling enzymes, flagging Mtb FBA hits; shares compounds with FBA Mtb inh; GDH-TPI coupled enzyme counterscreen, fluorescence; inhibition, % at 1 µM; hit rate 81% among 5,600; in the data active = inhibition above about 10%
* hit, by the source's call; i = inactive; · = not tested or not shown; + = active, no number. This is a sample that favours compounds with a hit; in the whole collection about 3.9% have one here. Rule as the data show it, unless noted: active = inhibition above about 27%; inactive = the rest.

SMILES	BH1578 lux ind	CCHFV vOTU inh	GDH-TPI counter-1	FBA Mtb inh	Mtb FBA confirm	GDH-TPI counter-2
CC1(C)Oc2ccc3ccc(=O)oc3c2[C@H](O)[C@H]1O	-1	-21	18	58*	69*	59*
Cc1ccc(/C=N/NC(=O)c2cc(-c3cccnc3)nc3ccccc23)cc1	-1	-4	13	-1	·	·
C[C@]12c3[nH]c4cc(-c5ccco5)ccc4c3CCN1C(=O)[C@@H](CC(=O)NCCc1ccccn1)C[C@@H]2C(=O)N1CCCCC1	0	-32	17	43*	68*	47*
COc1cc(OC)cc(-c2c(C#Cc3ccsc3)c3cc(-c4cnc(OC)nc4)ccc3n2C)c1	1	26	3	0	·	·
COc1ccc2c(C)c(C(=O)N3CC[C@@H](N4CCC(O)CC4)[C@H](O)C3)oc2c1	i	-8	0	45*	105*	81*
Cc1cccc(-c2cc(NCCc3cccnc3)n3nccc3n2)c1	i	-17	4	32*	46*	35*
CCOC(=O)c1n[nH]n2c1nc(=O)c1ccccc12	0	-5	3	33*	116*	108*
Cc1ccn2cc(-c3cnoc3C)nc2c1	i	5	-8	31*	15	0
CC1CN(S(=O)(=O)c2ccccc2)C(C)N1C(=O)N1CCOCC1 (stereo not drawn)	-1	-6	-2	3	·	·
COC1OC(CO)C(O)C(O)C1O (stereo not drawn)	0	-3	2	33*	55*	45*
Cc1cccc(C(=O)OCC(=O)N2CCCCCC2)c1C	-2	10	12	4	·	·
CN(C)CCn1c(NC(=O)c2ccc(Cl)cc2)nc2ccccc21	i	0	25	-1	·	·
CCc1cccc(NC(=S)N(CCCOC(C)C)C2CCN(C(C)=O)CC2)c1	-1	-5	-4	1	·	·
CCN(C(=O)COC(=O)CCCN1C(=O)c2cccc3cccc(c23)C1=O)C1CCS(=O)(=O)C1 (stereo not drawn)	6	-7	17	33*	+	+
Cn1c(=O)c2c(nc(NC3CCCCC3)n2Cc2ccccc2)n(C)c1=O	0	10	16	5	·	·
C[C@@H]1CCCCO[C@@H](CN(C)S(=O)(=O)c2ccc(F)cc2)[C@@H](C)CN([C@H](C)CO)C(=O)c2cc(NC(=O)c3ccccc3)ccc2O1	0	4	1	3	·	·
CC(C)COn1c(=S)[nH]c2ccccc2c1=O	0	-6	-7	2	·	·
O=C1NC(c2ccccc2O)Nc2ccccc21 (stereo not drawn)	i	-57	13	33*	19	11*
N#CC1=C(S)N(c2ccccc2)C(c2ccc(-c3cc(Cl)ccc3Cl)o2)NC1=O (stereo not drawn)	·	10	12	-4	·	·
Cc1ccc2occ(/C=N/NC(=O)c3ccncc3)c(=O)c2c1	0	1	8	-1	·	·
Cc1ccc(-c2ccc(CCC(=O)O)n2CC(=O)O)cc1	-4	·	10	20	·	·
Cc1ccc(-c2csc3nc4cc(C(=O)NC5CCC(O)CC5)ccc4c(=O)n23)cc1 (stereo not drawn)	-1	2	6	30*	0	-2
C[C@]12c3[nH]c4cc(-c5ccco5)ccc4c3CCN1C(=O)[C@@H](CC(=O)NCc1ccco1)C[C@@H]2C(=O)N1CCOCC1	-1	-27	7	31*	174*	148*
Cc1ccc(C(=O)Nc2ccccc2C(=O)Nc2ccccn2)cc1Cl	-1	-1	6	3	·	·
Cn1c(=O)n(C)c2cc3[nH]cnc3cc21	i	-12	-3	3	·	·
SMILES	BH1578 lux ind	CCHFV vOTU inh	GDH-TPI counter-1	FBA Mtb inh	Mtb FBA confirm	GDH-TPI counter-2
C=CCNc1oc(-c2ccc(Cl)cc2)nc1C#N	-1	-4	13	4	·	·
COc1ccc(-c2csc(NC(=O)c3ccc(S(C)(=O)=O)cc3)n2)cc1	i	1	7	0	·	·
C[C@H](O)[C@@H]1C(=O)N2CCc3c([nH]c4ccccc34)[C@@H]2C[C@@H]1N(C)C(=O)Nc1cccc2ccccc12	·	-92	·	74*	27	24*
COc1ccccc1C(O)c1ncc(-c2cccc3ccccc23)[nH]1 (stereo not drawn)	-3	9	11	60*	+	+
CCOC(=O)c1cn2nc(Oc3ccc(C#N)cc3)ccc2n1	i	-38	7	96*	3	-1
N#CC(C#N)=C1NC(N)=C(C#N)C(c2ccccc2)=C1C#N	i	12	33*	71*	86*	74*
Nc1nonc1-c1nc2ccccc2n1CC(=O)N/N=C/c1ccc(-c2cccc(C(=O)O)c2)o1	i	9	25	-1	·	·
CN(C(=O)COc1ccccc1)C1CCS(=O)(=O)C1 (stereo not drawn)	0	11	-3	-2	·	·
COc1ccc(S(=O)(=O)c2ccc(O)cc2)cc1	i	1	-6	-2	·	·
COc1ccc(NC(=O)C[C@H]2C(=O)N(CCc3ccccc3)C[C@@H]2CSC)cc1	0	6	3	-1	·	·
Cc1oc2cc(O)ccc2c(=O)c1Oc1ccc(F)cc1	0	-120	15	103*	0	-5
CC(=O)n1c(-c2ccccc2)c(-c2ccccc2)n(C)c1=O	-1	-9	-4	50*	78*	50*
COc1ccc(/C(O)=C2/C(=O)C(=O)N(Cc3cccnc3)C2c2ccncc2)cc1F (stereo not drawn)	i	13	18	0	·	·
CC(C)[C@H](NS(=O)(=O)c1ccc(Cl)cc1)C(=O)OCC(=O)c1c(N)n(C)c(=O)n(C)c1=O	i	7	7	3	·	·
COCCCNc1oc(/C=C/c2ccccc2)nc1C#N	i	-358	30	·	·	·
COc1ccc2oc(-c3ccccc3)cc(=O)c2c1	0	-56	12	79*	134*	100*
CCN1CCN(CCNC(=O)c2ccc3nc(-c4cccc(C)c4)c(-c4cccc(C)c4)nc3c2)CC1	0	-62	18	30*	59*	51*
CCN(CC)C(=O)c1ccc2nc(-c3ccccc3)c(-c3ccccc3)nc2c1	0	-38	12	48*	49*	40*
C#CCN1CC(N(C)CCOC(=O)c2cc(C)cc(C)c2)CS1(=O)=O (stereo not drawn)	·	-11	·	·	·	·
NC(=O)c1ccccc1NC(=O)/C=C/C(=O)O	-2	-30	-1	50*	57*	49*
COc1ccc(CNC(=O)COc2cc3c(c4oc(=O)cc(C)c24)CCC(C)(C)O3)cc1	0	-25	22	43*	+	171*
CCN(CC)CC(=O)Nc1c2c(nc3ccccc13)N(C)CC2	-1	-25	12	48*	·	+
